High-throughput results deposited in PubChem BioAssay by National Center for Advancing Translational Sciences (NCATS).
An excerpt weighted towards active compounds, which were near 19% of everything screened.
AMA1 RON2 block – inhibitors of Plasmodium falciparum AMA1-RON2 interaction. Potency, µM (doses to about 58.2 µM), usual class: inhibitors. 360,000 compounds, 0.2% hits. AlphaScreen AMA1-biotinylated RON2 peptide binding; note: nearly all actives have a fitted effect of over 45% in size
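AMA1 (3D7) with his tag at 25 nM final met compounds first, then biotinylated RON2 peptide at 25 nM; detection used donor plus acceptor beads, 10 µg/mL apiece, read by AlphaScreen after 30 min at room temperature.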
Pf growth 48h – P. falciparum growth inhibition at 48 hours (one generation) | P. falciparum luciferase growth in erythrocytes, 48 h | Potency, µM (titrated, usually from 28.7 µM), hits mostly inhibitors | 310,000 compounds, 5.9% hits | AID 504832
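Compounds are pin-transferred into medium, infected erythrocytes (2% hematocrit, 0.1% parasitemia final) are added, and plates sit one parasite generation at 37 C in 5% CO2. Detection reagent is then added and luminescence measured.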
SARS PLpro yeast – SARS-CoV PLP inhibition in yeast; S. cerevisiae expressing SARS-CoV PLpro, growth rescue; Potency, µM (titrated, usually from 32.9 µM), most hits filed as activators; 330,000 compounds, 0.19% hits; calls by dose curve; note: nearly all actives have a fitted effect of over 55% in size
Shiga inhibitor – blocks Shiga toxin action in Vero cells | Vero cells, Shiga toxin protein synthesis inhibition reporter | inhibition, % at 38.7 µM | 290,000 compounds, 9.2% hits | AID 2315; in the data active = inhibition mostly above about 28%, no sharp cut-off; inactive = mostly below about 43%
Cycloheximide cs – counter-screen hit for Shiga toxin inhibitors, cycloheximide. 300,000 compounds, 12% hits. cell reporter, cycloheximide protein synthesis inhibition counterscreen. max response, %. AID 2314; in the data active = max response mostly above about 13%, no sharp cut-off; inactive = mostly below about 14%; note: read at 38.3 µM for the half of the compounds with a filed dose
Pf growth 96h – P. falciparum growth inhibition at 96 hours; P. falciparum luciferase reporter growth, 96 h; Potency, µM (top dose mostly 28.7 µM), most hits filed as inhibitors; 320,000 compounds, 6.9% hits
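Readout is luminescence from an integrated firefly luciferase in P. falciparum. Red cells, 2% hematocrit and 0.05% parasitemia final, were cultured with compound through two parasite generations (96 hours) at 37 C, 5% CO2.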
Large screens that a line does not name were inactive. Unless noted, calls come from the whole dose curve; as a rule, active = well fitted curve in the direction sought with a large enough effect; inconclusive = small, poorly fitted or top-dose-only effect, or another doubt; inactive = no such curve, though single readings can be large; an effect the other way counts as inactive or inconclusive.

CC(=O)Nc1sc(N/N=C/c2ccc(N(C)C)cc2)nc1-c1ccc(C)cc1	Pf growth 48h 2.08µM, Shiga inhibitor 57.5, Cycloheximide cs 25.1, Pf growth 96h 4.65µM
COc1cccc(C(=O)NC2=NCCS2)c1	Shiga inhibitor 41, Cycloheximide cs 29
CC(=Nc1ccccc1)c1sc2ccccc2c1O	Shiga inhibitor 139, Cycloheximide cs 50
CCOC(=O)c1sc(NC(=O)CSc2nncn2C)nc1C	none
COc1ccccc1NC(=O)N(Cc1ccccc1)c1ccccn1	Pf growth 48h 12µM, Shiga inhibitor 32, Pf growth 96h inconclusive
COc1cccc(CNC(=O)C2CCN(S(=O)(=O)c3ccc4c(c3)CC(C)N4C(=O)C3CC3)CC2)c1 (stereo not drawn)	Pf growth 48h inconclusive
CON(C)S(=O)(=O)NC(=O)C1=C(N2CCCC2)COC1=O	Pf growth 96h inconclusive (no result: Shiga inhibitor, Cycloheximide cs)
Cc1cccc(CN2CCCC(C(=O)Nc3ccccc3Oc3cccnc3)C2)c1 (stereo not drawn)	Pf growth 48h 9.3µM
Cc1[nH]nc2c1C(c1cccnc1)N(c1ccc(Br)cc1)C2=O (stereo not drawn)	Pf growth 96h inconclusive
Cc1c(C)c2ccc(OC(C)C(=O)N3C[C@H]4C[C@@H](C3)c3cccc(=O)n3C4)c(C)c2oc1=O (stereo partly drawn)	Pf growth 96h inconclusive
Cc1nn(-c2ccccc2)c2c1c(C)c(CCC(=O)N1CCOCC1)c(=O)n2C	Pf growth 48h inconclusive, Pf growth 96h inconclusive
O=[N+]([O-])c1ccccc1OCCCOc1cccc2cccnc12	Cycloheximide cs 29 (no result: Shiga inhibitor)
CCOc1ccc(OCc2cccc(C(=O)Nc3ccc(CN4CCCCC4)cc3)c2)cc1	Pf growth 48h inconclusive, Shiga inhibitor 86.9, Cycloheximide cs 121.6, Pf growth 96h inconclusive
O=C(CNS(=O)(=O)c1ccc([N+](=O)[O-])cc1)N/N=C/c1ccc(O)cc1O	Pf growth 48h inconclusive
CCC(C)Nc1ccc(NC(C)CC)cc1 (stereo not drawn)	AMA1 RON2 block inconclusive, Pf growth 48h 1µM, Pf growth 96h 1.2µM (no result: Shiga inhibitor, Cycloheximide cs)
COC(=O)CN(C)C(=O)c1ccc(OC2CCN(S(=O)(=O)N(C)C)CC2)cc1	Shiga inhibitor 33, Cycloheximide cs 21, Pf growth 96h inconclusive
CN(c1ccc(C(=O)N2CCOCC2)cc1[N+](=O)[O-])C1CCCCC1	Shiga inhibitor 95, Cycloheximide cs 48
CC(C)COc1ccc(C(=O)Nc2ccc(SC(F)F)cc2)cc1	Cycloheximide cs 24.1
Nc1c(C(=O)OCC2CCCO2)c2nc3ccccc3nc2n1Cc1cccs1 (stereo not drawn)	Pf growth 48h inconclusive, Pf growth 96h 3.7µM
Cc1ccsc1/C=N\NC(=O)CCc1c(C)n[nH]c1C	none
O=C(c1cccc(Cl)c1)C1CCCN(C(=O)c2ccc3c(c2)OCO3)C1 (stereo not drawn)	Pf growth 96h inconclusive
C/C(=N\NC(=O)c1cc2c(s1)CCC(C)C2)c1ccncc1 (stereo not drawn)	Pf growth 96h 9.28µM
COc1cc(OC)c(NC(=O)c2ccccc2F)cc1Cl	none
CCOC(=O)CN1CCC(c2cc(-c3ccc(Cl)cc3)n[nH]2)CC1	Pf growth 96h inconclusive
CCN(CC)c1ccc2nc3ccc(N)cc3[n+](-c3ccccc3)c2c1	AMA1 RON2 block 20µM, Pf growth 48h 0.29µM, Pf growth 96h inconclusive (no result: Shiga inhibitor, Cycloheximide cs)
COc1cccc2oc(SC)cc(=O)c12	Shiga inhibitor active (no result: AMA1 RON2 block, Pf growth 48h, SARS PLpro yeast, Pf growth 96h)
O=c1[nH]cnc(O)c1C(c1ccc([N+](=O)[O-])cc1)c1c(O)nc[nH]c1=O	none (no result: Shiga inhibitor)
O=C(COC(=O)C1CC2CCCC(C1)C2=O)NNC(=O)c1ccccc1F (stereo not drawn)	none (no result: Shiga inhibitor, Cycloheximide cs)
COc1ccc(OC)c(N(CCN2C(=O)c3ccccc3C2=O)C(=O)C2CCC(=O)C2C)c1 (stereo not drawn)	none (no result: Pf growth 48h, SARS PLpro yeast, Shiga inhibitor, Cycloheximide cs, Pf growth 96h)
O=C(Nc1ccc(Cc2ccncc2)cc1)c1ccco1	Shiga inhibitor 81.4, Cycloheximide cs 24.0, Pf growth 96h inconclusive
CCOC(=O)c1c(C)nc2sc(C(=O)Nc3ccc(OC)cc3)c(N)c2c1-c1ccc(OC)cc1	Pf growth 96h 2.33µM (no result: Pf growth 48h)
CCc1ccc(CNC(=O)CCc2cn(C)c3ccccc23)cc1	none
N/C(=N\OC(=O)COc1ccc(Br)cc1Cl)c1ccncc1	Shiga inhibitor 121, Cycloheximide cs 88
Nc1nnc(/C=C/c2ccccc2)s1	Shiga inhibitor 37, Cycloheximide cs 44
CC(C)C(C(=O)N1CCOCC1)N1C(=O)c2ccccc2C1=O (stereo not drawn)	Pf growth 96h 10.4µM
CCOC(=O)CSc1nnc(-c2ccc3ncccc3c2)n1C	Pf growth 48h 12µM
CC1CCN(Cc2nnnn2CCCC(=O)NCCc2cnn(C)c2)CC1	Pf growth 96h inconclusive
